Results: PubChem BioAssay (NCATS)
Inconclusive results are not listed. Calls of active or inactive are those of the source. Calls follow the shape of the dose curve; as a rule, active = well fitted inhibition curve with a large enough effect; inconclusive = small, poorly fitted or top-dose-only effect; inactive = flat fitted curve, though single readings scatter.

What was measured:
Test in all cases: qHTS profiling for inhibitors of Plasmodium falciparum proliferation (AID 504749); also: nearly all actives have a fitted effect of over 60% in size
Conditions in all cases: P. falciparum in erythrocytes, SYBR Green DNA, 72 h; series mostly up to 28.7 µM
[1] = system: 7G8
Summary of the method: (§1)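 Fluorescence of SYBR Green-bound parasite DNA, read at 485/535 nm, served as the growth measure. Infected erythrocytes were cultured with compound 72 h; artemisinin (0.29 uM) and DMSO wells defined the normalization range.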

[2] = system: C2A
Summary of the method: as §1

[3] = system: CP192
Summary of the method: as §1

[4] = system: CP194
Summary of the method: as §1

[5] = system: CP203
Summary of the method: as §1

[6] = system: CP217
Summary of the method: as §1

[7] = system: CP237
Summary of the method: as §1

[8] = system: CP268
Summary of the method: as §1

[9] = system: CP269
Summary of the method: as §1

[10] = system: CP291
Summary of the method: as §1

[11] = system: CP315
Summary of the method: as §1

[12] = system: CP329
Summary of the method: as §1

[13] = system: DIV30
Summary of the method: as §1

[14] = system: HB3
Summary of the method: as §1

[15] = system: JCK
Summary of the method: as §1

[16] = system: P94_40
Summary of the method: as §1

[17] = system: PC26
Summary of the method: as §1

[18] = system: SC27B
Summary of the method: as §1

[19] = system: TAB109
Summary of the method: as §1

[20] = system: CP266
Summary of the method: as §1

Measured: Potency

O=C(O)c1ccccc1-c1c2cc(Br)c(=O)c(Br)c-2oc2c(Br)c(O)c(Br)cc12
not listed: [20]
inactive: all other assays above

CC(=O)OCC1=C(C(=O)O)N2C(=O)C(NC(=O)Cc3ccccc3)C2SC1 (stereo not drawn)
inactive: all assays above

CC(C)CC(NC(=O)C(COC(C)(C)C)NC(=O)C(Cc1ccc(O)cc1)NC(=O)C(CO)NC(=O)C(Cc1c[nH]c2ccccc12)NC(=O)C(Cc1cnc[nH]1)NC(=O)C1CCC(=O)N1)C(=O)NC(CCCN=C(N)N)C(=O)N1CCCC1C(=O)NNC(N)=O (stereo not drawn)
inactive: all assays above

CCC(Oc1ccccc1)C(=O)NC1C(=O)N2C1SC(C)(C)C2C(=O)O (stereo not drawn)
not listed: [3]
inactive: all other assays above
